According to PubChem BioAssay (NCATS):
Where “and” joins values, the source holds several entries; their conditions need not be identical. Equal values may be shown once. Results filed as inconclusive are left out. Calls of active or inactive are those of the source. The call rests on the fitted dose curve; in most records, active means well fitted curve in the direction sought with a large enough effect; inconclusive means small, poorly fitted or top-dose-only effect, or another doubt; inactive means no such curve, though single readings can be large; an effect the other way counts as inactive or inconclusive.

Legend:
3D7 = experiment: qHTS profiling for inhibitors of Plasmodium falciparum proliferation (AID 504749); further: nearly all actives have a fitted effect of over 60% in size; further: potency means the concentration at half of the fitted maximal effect; conditions: P. falciparum in erythrocytes, SYBR Green DNA, 72 h; series mostly up to 28.7 µM
Outline: (§1)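 P. falciparum-infected erythrocytes (0.3% parasitemia, 2.5% hematocrit final) were exposed to compounds for 72 h at 37 C in 5% CO2, then lysed with SYBR Green buffer overnight at room temperature; parasite DNA fluorescence was normalized to artemisinin and DMSO controls.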

CP194 = experiment: as above; conditions: P. falciparum in erythrocytes, SYBR Green DNA, 72 h; series mostly up to 28.7 µM
Outline: as §1

CP260 = experiment: as above; conditions: P. falciparum in erythrocytes, SYBR Green DNA, 72 h; series mostly up to 28.7 µM
Outline: as §1

CP268 = experiment: as above; conditions: P. falciparum in erythrocytes, SYBR Green DNA, 72 h; series mostly up to 28.7 µM
Outline: as §1

CP269 = experiment: as above; conditions: P. falciparum in erythrocytes, SYBR Green DNA, 72 h; series mostly up to 28.7 µM
Outline: as §1

CP286 = experiment: as above; conditions: P. falciparum in erythrocytes, SYBR Green DNA, 72 h; series mostly up to 28.7 µM
Outline: as §1

CP291 = experiment: as above; conditions: P. falciparum in erythrocytes, SYBR Green DNA, 72 h; series mostly up to 28.7 µM
Outline: as §1

CP297 = experiment: as above; conditions: P. falciparum in erythrocytes, SYBR Green DNA, 72 h; series mostly up to 28.7 µM
Outline: as §1

CP305 = experiment: as above; conditions: P. falciparum in erythrocytes, SYBR Green DNA, 72 h; series mostly up to 28.7 µM
Outline: as §1

CP335 = experiment: as above; conditions: P. falciparum in erythrocytes, SYBR Green DNA, 72 h; series mostly up to 28.7 µM
Outline: as §1

DIV14 = experiment: as above; conditions: P. falciparum in erythrocytes, SYBR Green DNA, 72 h; series mostly up to 28.7 µM
Outline: as §1

Dd2 = experiment: as above; conditions: P. falciparum in erythrocytes, SYBR Green DNA, 72 h; series mostly up to 28.7 µM
Outline: as §1

ECU = experiment: as above; conditions: P. falciparum in erythrocytes, SYBR Green DNA, 72 h; series mostly up to 28.7 µM
Outline: as §1

FAB9 = experiment: as above; conditions: P. falciparum in erythrocytes, SYBR Green DNA, 72 h; series mostly up to 28.7 µM
Outline: as §1

GB4 = experiment: as above; conditions: P. falciparum in erythrocytes, SYBR Green DNA, 72 h; series mostly up to 28.7 µM
Outline: as §1

P93_24 = experiment: as above; conditions: P. falciparum in erythrocytes, SYBR Green DNA, 72 h; series mostly up to 28.7 µM
Outline: as §1

TAB109 = experiment: as above; conditions: P. falciparum in erythrocytes, SYBR Green DNA, 72 h; series mostly up to 28.7 µM
Outline: as §1

TAB165 = experiment: as above; conditions: P. falciparum in erythrocytes, SYBR Green DNA, 72 h; series mostly up to 28.7 µM
Outline: as §1

[1] = target: Cytochrome P450 3A4 (Homo sapiens) (UniProt P08684); experiment: qHTS Assay for Inhibitors and Substrates of Cytochrome P450 3A4 (AID 884); further: nearly all actives have a fitted effect of over 50% in size; further: potency means the concentration at half of the fitted maximal effect; on activity change, negative = inhibition: on the % scale 0 is the no-effect control and ±100 the full control effect
Outline: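 20 nM human CYP3A4 with 25 uM Luciferin-PPXE (at KM) in 200 mM KPO4, preincubated 10 min with compound; NADPH regeneration started a 60 min RT reaction. Luciferin detected by luminescence, normalized to 57 uM ketoconazole as full inhibition.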

[2] = target: Guanine nucleotide-binding protein G(i) subunit alpha-1 (Homo sapiens) (UniProt P63096); experiment: qHTS Assay for Inhibitors of RGS12 GoLoco Motif Activity (Green Fluorophore) (AID 879);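 further: 0% = labeled peptide with Gαi1 and full inhibition = labeled peptide alone without protein; negative values mean loss of peptide binding seen as reduced polarization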
Outline: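 Fluorescence polarization assay: 50 nM Gαi1 with 10 nM FITC-labeled RGS12 GoLoco peptide in 10 mM Tris pH 7.5, 150 mM NaCl, 0.1 mM GDP, 0.05% NP40, 10 min at room temperature with compound.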

Chain of Guanine nucleotide-binding protein G(i) subunit alpha-1 (Homo sapiens) (P63096 whole entry, looked up): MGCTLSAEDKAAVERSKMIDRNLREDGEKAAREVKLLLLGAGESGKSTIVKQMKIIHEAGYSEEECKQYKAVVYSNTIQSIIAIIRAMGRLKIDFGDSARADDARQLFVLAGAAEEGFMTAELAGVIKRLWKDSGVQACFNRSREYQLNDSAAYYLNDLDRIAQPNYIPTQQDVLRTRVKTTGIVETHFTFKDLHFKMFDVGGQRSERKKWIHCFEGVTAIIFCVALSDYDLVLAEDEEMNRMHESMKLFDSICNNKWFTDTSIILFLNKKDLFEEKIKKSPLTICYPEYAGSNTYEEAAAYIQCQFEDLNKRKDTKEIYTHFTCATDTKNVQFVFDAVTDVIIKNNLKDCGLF
Chain of Cytochrome P450 3A4 (Homo sapiens) (P08684 whole entry, looked up): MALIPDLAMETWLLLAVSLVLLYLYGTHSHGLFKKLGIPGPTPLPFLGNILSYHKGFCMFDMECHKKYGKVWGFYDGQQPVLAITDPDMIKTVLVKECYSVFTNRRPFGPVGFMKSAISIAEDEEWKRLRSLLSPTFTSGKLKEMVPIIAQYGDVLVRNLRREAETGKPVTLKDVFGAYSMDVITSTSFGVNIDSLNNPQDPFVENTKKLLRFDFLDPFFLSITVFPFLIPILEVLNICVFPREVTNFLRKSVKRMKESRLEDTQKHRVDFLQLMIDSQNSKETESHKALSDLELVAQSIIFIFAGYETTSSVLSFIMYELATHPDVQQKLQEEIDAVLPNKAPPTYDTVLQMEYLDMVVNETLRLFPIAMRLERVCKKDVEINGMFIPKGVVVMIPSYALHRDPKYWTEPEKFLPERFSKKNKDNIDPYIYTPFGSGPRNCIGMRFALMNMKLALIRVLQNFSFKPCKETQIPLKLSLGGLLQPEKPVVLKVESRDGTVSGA

CN1[C@@H]2CC(OC(=O)[C@@H](CO)c3ccccc3)C[C@@H]1[C@H]1O[C@H]12 (stereo partly drawn)
inactive: Potency (3D7) | Potency (CP194) | Potency (CP260) | Potency (CP268) | Potency (CP269) | Potency (CP286) | Potency (CP291) | Potency (CP297) | Potency (CP305) | Potency (CP335) | Potency (DIV14) | Potency (Dd2) | Potency (ECU) | Potency (FAB9) | Potency (GB4) | Potency (P93_24) | Potency (TAB109) | Potency (TAB165)

N=C1C=CC(=C(c2ccc(N)cc2)c2ccc(N)cc2)C=C1
active: Potency [1] 12.6 µM and 3.16 µM

O=C1c2ccccc2C(O)(O)[C@@]1(O)[C@]1(O)C(=O)c2ccccc2C1(O)O
inactive: activity change, negative = inhibition [1] 11.5% [at 11.4 µM]

C[N+](C)([O-])CCC=C1c2ccccc2CCc2ccccc21
active: Potency [1] 1.26 µM

CN1CCN(c2ncc3nc(-c4ccc(Cl)cc4)c(=O)n(C4CC4)c3n2)CC1
inactive: Potency [1]

CCc1ccc2c(c1)N(C[C@H](C)CN(C)C)c1ccccc1S2
active: Potency (DIV14) 8.49 µM | Potency (GB4) 7.57 µM | Potency (P93_24) 7.94 µM

CCNc1ncc2nc(CCc3ccccc3)c(=O)n(-c3ccc(OC)cc3)c2n1
active: Potency [1] 6.31 µM

CC[C@H]1C(=O)OC[C@H]1Cc1cncn1C
inactive: outcome [2]

C(=C/c1ccccc1)/CN1CCN(C(c2ccccc2)c2ccccc2)CC1
inactive: Potency (CP194) | Potency (CP268) | Potency (CP269) | Potency (CP305) | Potency (ECU) | Potency (FAB9) | Potency (P93_24) | Potency (TAB109) | Potency (TAB165)

CC(=O)N1CCN(c2ccc(OC[C@@H]3CO[C@@](Cn4ccnc4)(c4ccc(Cl)cc4Cl)O3)cc2)CC1
inactive: Potency (3D7) | Potency (CP260) | Potency (CP269) | Potency (CP291) | Potency (CP297) | Potency (Dd2) | Potency (FAB9)

C[N+]1(C)[C@@H]2CC(OC(=O)[C@@H](CO)c3ccccc3)C[C@@H]1[C@H]1O[C@H]12 (stereo partly drawn)
inactive: Potency (3D7) | Potency (CP260) | Potency (CP268) | Potency (CP269) | Potency (CP286) | Potency (CP291) | Potency (CP297) | Potency (CP305) | Potency (CP335) | Potency (DIV14) | Potency (Dd2) | Potency (ECU) | Potency (FAB9) | Potency (GB4) | Potency (P93_24) | Potency (TAB109) | Potency (TAB165)

CN1[C@@H]2CC[C@H]1CC(OC(=O)[C@@H](CO)c1ccccc1)C2 (stereo partly drawn)
inactive: outcome [2]

Cc1cc(O)c(C(C)C)cc1C1(c2cc(C(C)C)c(O)cc2C)OC(=O)c2ccccc21
active: Potency [1] 1.58 µM

Oc1ccc([C@@H]2CNCCc3c2cc(O)c(O)c3Cl)cc1
inactive: outcome [2]

OC[C@H](S)CS
inactive: Potency (CP194) | Potency (TAB165)
active: Potency (3D7) 3.16 µM | Potency (CP260) 891 nM | Potency (CP286) 3.16 µM | Potency (CP335) 3.38 µM | Potency (DIV14) 12 µM | Potency (Dd2) 2.24 µM

N[C@H](COP(=O)(O)O)C(=O)O
inactive: Potency (3D7) | Potency (CP194) | Potency (CP260) | Potency (CP268) | Potency (CP269) | Potency (CP286) | Potency (CP291) | Potency (CP297) | Potency (CP305) | Potency (CP335) | Potency (DIV14) | Potency (Dd2) | Potency (ECU) | Potency (FAB9) | Potency (GB4) | Potency (P93_24) | Potency (TAB109) | Potency (TAB165)

COc1cc2nc(N(C)CCCNC(=O)[C@@H]3CCCO3)nc(N)c2cc1OC
inactive: Potency (3D7) | Potency (CP194) | Potency (CP260) | Potency (CP268) | Potency (CP269) | Potency (CP286) | Potency (CP291) | Potency (CP297) | Potency (CP305) | Potency (CP335) | Potency (DIV14) | Potency (Dd2) | Potency (ECU) | Potency (FAB9) | Potency (GB4) | Potency (P93_24) | Potency (TAB109) | Potency (TAB165)

Cc1nnc(SCC2=C(C(=O)O)N3C(=O)[C@@H](NC(=O)Cn4cnnn4)[C@@H]3SC2)s1
inactive: outcome [2]
